The list is not random: actives were taken first. Their share in the collection is about 21%.
Shiga inhibitor – Shiga toxin inhibition. Vero cells, Shiga toxin protein synthesis inhibition reporter. inhibition, % at 38.7 µM. 290,000 tested, 9.2% active; in the data active = inhibition mostly above about 28%, no sharp cut-off; inactive = mostly below about 43%; note: 0% is about no effect
SARS PLpro yeast – inhibitors of SARS-CoV papain-like protease in yeast; S. cerevisiae expressing SARS-CoV PLpro, growth rescue; Potency, µM (titrated, usually from 32.9 µM), inactives show at the highest dose activity, positive = growth rescue, hits mostly activators; 330,000 tested, 0.19% active; AID 485353; calls by dose curve; note: potency is the fitted concentration of half-maximal effect; 0% is about no effect; nearly all actives have a fitted effect of over 55% in size
Pf growth 48h – inhibits P. falciparum growth in the first generation, 48 h | 310,000 tested, 5.9% active | AID 504832 | Potency, µM (series often up to 28.7 µM), inactives show top-dose activity change, negative = inhibition, hits mostly inhibitors | P. falciparum luciferase growth in erythrocytes, 48 h; note: potency is the fitted concentration of half-maximal effect; % is set by controls: 0 for no effect and ±100 for the full control effect
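Cell-based growth assay: transgenic P. falciparum expressing firefly luciferase, cultured in red cells within RPMI 1640 containing 0.5% w/v Albumax, 24 mM bicarbonate and gentamycin. A drop in luciferase activity indicates inhibition.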
NS1 function inh – inhibitors of influenza NS1 protein function. 270,000 tested, 0.4% active. Potency, µM (series often up to 46.1 µM), inactives show at the top dose activity, positive = more growth. AID 2326; calls by dose curve; note: potency is the fitted concentration of half-maximal effect; actives are rising curves; nearly all actives have a fitted effect of over 50% in size
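A cell-based growth assay was used: compounds that relieve NS1-induced slow growth of budding yeast raise OD600. Assay medium was yeast nitrogen base with ammonium sulphate and -URA supplement, pH 6.0, with 2% galactose.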
CHX counter – affects cycloheximide protein synthesis inhibition readout, counter-screen. cell reporter, cycloheximide protein synthesis inhibition counterscreen. 300,000 tested, 12% active. max response, %. AID 2314; in the data active = max response mostly above about 13%, no sharp cut-off; inactive = mostly below about 14%; note: read at 38.3 µM for the half of the compounds with a filed dose; 0% is about no effect
Pf growth 96h – inhibits malaria parasite growth, 96 h. P. falciparum luciferase reporter growth, 96 h. Potency, µM (highest dose often 28.7 µM), without a hit: top-dose activity change, negative = inhibition, usual class: inhibitors. 320,000 tested, 6.9% active; note: potency is the fitted concentration of half-maximal effect; % is set by controls: 0 for no effect and ±100 for the full control effect
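Delayed-death screen, second-generation endpoint: infected erythrocytes, 2% hematocrit, 0.05% parasitemia final; 96 hours at 37 C, 5% CO2; luciferase detection reagent; luminescence decrease equals reduced growth.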
* hit, by the source's call; ? = inconclusive; . = not tested or not shown; [ ] = remark or other dose. Unless noted, calls come from the whole dose curve; as a rule, active = well fitted inhibition curve with a large enough effect; inconclusive = small, poorly fitted or top-dose-only effect, or another doubt; inactive = no such curve, though single readings can be large or run the other way.

SMILES	Shiga inhibitor	SARS PLpro yeast	Pf growth 48h	NS1 function inh	CHX counter	Pf growth 96h
CCCOc1ccc(C(=O)Nc2ccc(Cl)cn2)cc1	76.7*	-18.9%	.	-15.3%	30.4*	39.5%
CC(C)(C)c1ccc(OCc2ccc(C(=O)N/N=C3\CC4CC=CC34)cc2)cc1 (stereo not given)	17.5	-6.7%	10.2%	11.9%	16.8*	-16.1%
O=S(=O)(NCCCN1CCOCC1)c1ccc2c(c1)OCCO2	-15.7	1.1%	17.8%	.	-2.6	10.4µM*
O=C(COC(=O)c1cc(-c2cccs2)nc2ccccc12)NC1CCS(=O)(=O)C1 (stereo not given)	26.3	1.7%	-1.1%	.	-5.5	-10.3%
N=c1n(CC(=O)c2cccc([N+](=O)[O-])c2)c2ccccc2n1Cc1ccccc1	14.6	-4.2%	?	.	5.7	14.7%
CCOc1ccc(CCNC(=O)c2ccc(CS(=O)Cc3ccccc3Cl)o2)cc1 (stereo not given)	35.4	-14.9%	-2.2%	-2.5%	15.6*	-16.9%
COc1ccc(NC(=O)c2ccc(Br)o2)c([N+](=O)[O-])c1	40.9	-2.0%	101.0%	3.4%	18.5*	1.3%
CC1(C)CC(=O)N(c2ccc(C#N)cc2)C(=O)C1	-10.7	-1.2%	18.6%	11.7%	-3.4	-19.5%
Cc1ccc(S(=O)(=O)N(C)CC(=O)Nc2cccnc2)cc1	-5.1	-0.8%	?	11.0%	1.4	21.4%
CCOc1ccc2nc(NS(C)(=O)=O)sc2c1	17.4	-5.2%	35.1%	-10.4%	6.3	.
COc1ccc(NC(=O)c2c(-c3c(Cl)cccc3Cl)noc2C)c(OC)c1	-0.5	-7.2%	1.65µM*	-4.3%	-7.0	29.0%
Cc1n[nH]c(=S)n1-c1ccc(Cl)cc1	19.3	-0.9%	9.8%	5.0%	-2.5	5.86µM*
COCCn1cnc2c1c(=O)n(CC(=O)Nc1cc(C)on1)c(=O)n2Cc1ccccc1	-18.5	6.7%	?	-7.3%	-2.2	?
COC(=O)c1ccc(CN2CCCC(CO)(Cc3ccccc3F)C2)cc1 (stereo not given)	-5.6	0.8%	13.0%	8.6%	-3.8	?
N[C@@H](Cc1c[nH]c2cc([N+](=O)[O-])ccc12)C(=O)O	.	.	.	0.0%	.	.
Cc1ccccc1NC(=O)c1ccc([N+](=O)[O-])o1	44.5*	-1.1%	10.4µM*	-0.9%	30.1*	3.7µM*
CC(=O)N1CCOCCOCCN(C(C)=O)CCOCCOCC1	3.4	-0.4%	34.7%	4.8%	6.7	19.9%
COc1nc(N(c2ccccc2)c2ccccc2)nc(-n2ccnc2)n1	-16.1	-31.1%	11.7µM*	-88.4%	-4.1	?
CCOc1ccc(-n2c(Cc3cc(=O)[nH]c(=O)[nH]3)nnc2SCc2cccnc2)cc1	11.8	5.2%	.	2.4%	-1.2	13.1µM*
O=C(Nc1ccccc1OC(F)F)c1cccc(S(=O)(=O)N2CCCC2)c1	3.1	5.2%	-18.4%	0.4%	14.1	?
COc1cc(CO)ccc1OCc1nnnn1-c1ccc(C)cc1	-0.2	1.6%	-0.4%	.	-2.5	?
CSc1cccc(N2CC(C(=O)NCCC3=CCCCC3)CC2=O)c1 (stereo not given)	.	3.3%	-14.0%	.	.	0.4%
CCOC(=O)N1CCN(C(=S)Nc2cc(S(=O)(=O)N3CCOCC3)ccc2Cl)CC1	-3.2	0.1%	-12.2%	-1.9%	-3.2	2.5%
O=C(O)C1(S(=O)(=O)CCC(F)=C(F)F)CC1	7.0	0.5%	23.9%	.	10.5	45.3%
Cc1cccn2c(=O)c(C=O)c(N3CCC4(CC3)OCCO4)nc12	-9.0	-0.9%	-26.5%	0.4%	8.8	-6.5%
SMILES	Shiga inhibitor	SARS PLpro yeast	Pf growth 48h	NS1 function inh	CHX counter	Pf growth 96h
CC1(N(O)C=C2C=CC(=O)C=C2)CCCCC1=O (stereo not given)	1.7	1.5%	9.4%	7.3%	-0.6	?
COc1n[nH]c(C(=O)Nc2cc(Cl)ccc2Cl)c1[N+](=O)[O-]	3.4	-0.8%	?	-24.7%	8.8	4.65µM*
CCOC(=O)c1ccc(NC(=O)CN2C(=O)CSCC2=O)cc1	-10.3	2.5%	18.2%	-1.0%	10.1	44.2%
COc1ccc(C(=O)NC=C2C(=O)OC(C)(C)OC2=O)cc1	-6.7	1.1%	17.6%	2.5%	11.0	38.7%
COc1ccc(NC(=O)CCCSc2ccccc2)cc1	28.3	-3.5%	57.9%	6.3%	24.0*	74.9%
Cc1ccc(NC(=O)CC2SCCNC2=O)cc1[N+](=O)[O-] (stereo not given)	12.3	0.3%	5.7%	3.0%	15.7*	39.2%

Compound activity deposited in PubChem BioAssay by National Center for Advancing Translational Sciences (NCATS).
